# Data as given in the supplement of paper PMC12636033.
# ± gives the standard deviation of the averaged measurements. In all, about 33,000 sequences were measured (“E-score (rank enrichment, -0.5 to 0.5)”: median about -0.0068, highest 2% from about 0.24 on). The full list was thinned out, with the highest values kept by preference.
# Test system: muMax20 (Max(13-93) K31hArg/K57hArg, M65Nle)
# Test: PBM 8-mer E-score (E-score (rank enrichment, -0.5 to 0.5)); higher = stronger preferential binding
# Experimental: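 Protein binding microarray (universal PBM chip covering all 10-mers in fixed probe flanks) with chemically synthesized human Max(13-93) bHLH-LZ analogs (not full-length Max) bearing noncanonical residues (hArg, Tha, Aib, Nle at 65) and aromatic Cys staples. Read-out per 8-mer (and its reverse complement): E-score (rank-based enrichment, -0.5 to 0.5) and Z-score of median probe intensity.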
row,Sequence,PBM 8-mer E-score
1,ATCACGTA,0.144 ± 0.055
2,ACACATGT,0.346 ± 0.023
3,AAAAAGGC,0.218 ± 0.093
4,CAGGCAGA,-0.144 ± 0.036
5,AACAAATG,0.155 ± 0.052
6,CTATAATA,0.165 ± 0.0056
7,GGCGGACA,-0.0909 ± 0.047
8,CGGGAAGA,-0.0577 ± 0.15
9,ATATACTC,0.128 ± 0.077
10,TGAATCCA,0.0507 ± 0.048
11,AGTGGCCC,-0.0606 ± 0.016
12,AATATACT,0.215 ± 0.043
13,CTATATGA,0.109 ± 0.074
14,ATACGTAC,0.188 ± 0.074
15,AAGATTCC,0.00605 ± 0.027
16,ATTGAAAC,0.154 ± 0.059
17,ATAAGAAC,0.24 ± 0.081
18,ATGTTTGA,0.207 ± 0.051
19,ACGGCACC,-0.104 ± 0.13
20,TTAATTAA,0.324 ± 0.12
21,ACTATTAT,0.204 ± 0.056
22,ACCGAAAC,-0.0608 ± 0.064
23,CTTGTATC,0.0905 ± 0.026
24,TCTTGAAA,0.0967 ± 0.01
25,CAGAACTC,-0.171 ± 0.057

row,Sequence,PBM 8-mer E-score
1,AACGGCCA,-0.0219 ± 0.0033
2,ATCCATAC,0.15 ± 0.062
3,GACGTGAA,-0.111 ± 0.032
4,AGCGTGAG,0.0998 ± 0.075
5,ATGCAACC,0.225 ± 0.014
6,ACTTGATG,0.0184 ± 0.013
7,GGAACAAA,0.171 ± 0.014
8,AACTATAA,0.229 ± 0.044
9,ATGTTGTA,0.284 ± 0.016
10,ACGCCTCG,-0.092 ± 0.092
11,GTGTTGTA,0.164 ± 0.016
12,ATTTATTA,0.132 ± 0.06
13,AGCCGATG,-0.155 ± 0.04
14,GCGTGGAC,0.0607 ± 0.05
15,GGTGAAAA,-0.0373 ± 0.0061
16,ATCTCAGC,-0.206 ± 0.11
17,CAAGAAGG,0.158 ± 0.048
18,ACCTATAA,0.0216 ± 0.083
19,CACTATAA,0.0282 ± 0.15
20,TACACCAA,-0.0765 ± 0.027
21,AATTTGCA,0.149 ± 0.052
22,ATGGGCGG,0.009 ± 0.039
23,CACCCCTC,0.11 ± 0.013
24,GTTTTCAA,0.258 ± 0.079
25,ACGAAAAC,0.248 ± 0.03

row,Sequence,PBM 8-mer E-score
1,ATTAATCA,0.2533 ± 0.00043
2,CTAGCGAC,-0.0457 ± 0.095
3,AAATACAC,0.273 ± 0.038
4,ACAGAATG,0.088 ± 0.021
5,AAGTTCTC,-0.179 ± 0.0056
6,CCCGCGCA,-0.124 ± 0.031
7,ACAATCAC,0.228 ± 0.053
8,GACGGGGA,-0.043 ± 0.026
9,TCGGGTAA,0.00741 ± 0.027
10,CATATAGA,0.145 ± 0.049
11,CCCTCATA,0.135 ± 0.065
12,CGTGCTAA,-0.0595 ± 0.097
13,TGGGAAAA,0.0021 ± 0.034
14,CTTTAGGC,-0.158 ± 0.011
15,AGACGGAT,0.0634 ± 0.17
16,ATCATGTG,0.247 ± 0.12
17,AGTATACC,0.077 ± 0.053
18,ATACAAAC,0.225 ± 0.037
19,AATGAATT,0.238 ± 0.013
20,CTACCTGC,-0.0986 ± 0.014
21,ACATGGTA,0.287 ± 0.017
22,ACGTGTCC,0.166 ± 0.052
23,GTATTATA,0.256 ± 0.063
24,AAAACAGG,-0.0042 ± 0.15
25,ATCCAGAT,0.0236 ± 0.27

row,Sequence,PBM 8-mer E-score
1,TGTGTGAA,0.183 ± 0.038
2,TACGTGGA,0.0197 ± 0.044
3,ATTCGTGC,0.0424 ± 0.086
4,GAACATAA,0.123 ± 0.095
5,ATCAACAA,0.101 ± 0.048
6,CGCAACAA,0.257 ± 0.049
7,TAGTATGA,0.247 ± 0.067
8,ATCACGTG,0.445 ± 0.064
9,GCTCCCCA,0.128 ± 0.042
10,TAAGGGAA,0.0705 ± 0.073
11,AGTATTAA,0.268 ± 0.03
12,GTCATAAA,0.193 ± 0.01
13,AACACGGT,-0.129 ± 0.055
14,ATGCTCGA,0.0908 ± 0.059
15,ATTATAAG,0.115 ± 0.13
16,CATAAAAC,0.209 ± 0.058
17,ATTAAAAA,0.0946 ± 0.0066
18,CATGAATG,0.126 ± 0.15
19,CATATATA,0.271 ± 0.095
20,TGTACACA,0.251 ± 0.073
21,GACGGTGC,-0.0722 ± 0.033
22,GATATACA,0.0962 ± 0.0042
23,AAAGAAAA,0.263 ± 0.074
24,ATAAAAAG,0.328 ± 0.066
25,AAACGCGA,0.0862 ± 0.15

row,Sequence,PBM 8-mer E-score
1,AAATAATA,0.232 ± 0.013
2,CTATCTTC,0.137 ± 0.013
3,AATGCATC,0.129 ± 0.082
4,CAATGTAC,0.115 ± 0.019
5,CAATGGTA,0.0785 ± 0.022
6,AAGGCCGT,0.278 ± 0.095
7,ATAAACAA,0.27 ± 0.049
8,AATTGCCA,0.0456 ± 0.0012
9,GAGCCTAA,-0.0774 ± 0.0028
10,AATATTTA,0.287 ± 0.011
11,ATTAGTAC,0.0781 ± 0.08
12,AAAGAAAG,0.084 ± 0.006
13,AACGTGAT,0.272 ± 0.01
14,ATTAATTG,0.136 ± 0.075
15,GTGTGATA,0.154 ± 0.018
16,CTCCCGAC,-0.0892 ± 0.047
17,CACTCGAG,-0.165 ± 0.12
18,CCCGGTCA,-0.139 ± 0.064
19,ATCTGGAG,-0.0378 ± 0.089
20,CTACAAGC,-0.0802 ± 0.066
21,AACATTGA,0.0179 ± 0.032
22,ACCCCGCC,0.27 ± 0.04
23,CCAATGAG,-0.095 ± 0.001
24,CGGTAACA,-0.0167 ± 0.022
25,AGTATTAG,0.0793 ± 0.032

row,Sequence,PBM 8-mer E-score
1,CGGTCTCA,-0.242 ± 0.2
2,AACGCCAC,-0.111 ± 0.023
3,ATTACGGA,0.0432 ± 0.041
4,CCACCCCC,-0.12 ± 0.084
5,GATGTGCA,0.03 ± 0.16
6,AAAGCGCA,0.0206 ± 0.012
7,ATGTATAA,0.268 ± 0.022
8,CGTTACAC,-0.0405 ± 0.053
9,ACTTTGAT,0.142 ± 0.062
10,CGAGGGAG,0.0101 ± 0.048
11,ATACCATA,0.298 ± 0.029
12,ATTCCCGC,-0.0964 ± 0.2
13,AAATAAAT,0.156 ± 0.054
14,ATCCTGTC,-0.0955 ± 0.045
15,CCTTGCGC,-0.034 ± 0.012
16,AAAAAGAT,0.24 ± 0.03
17,CGTGGTAA,0.215 ± 0.06
18,ATGCGGAG,0.00298 ± 0.056
19,CCAGCTGC,-0.272 ± 0.12
20,CGCCTATA,-0.0178 ± 0.0095
21,ACAGAGCC,-0.0681 ± 0.01
22,TATACATA,0.237 ± 0.023
23,ATAATACA,0.281 ± 0.027
24,AGTAAACA,0.202 ± 0.092
25,ATACCCGC,0.07 ± 0.0011

row,Sequence,PBM 8-mer E-score
1,ATAGAGCA,-0.146 ± 0.024
2,CCGTCCCA,0.0086 ± 0.03
3,GCACGTGC,0.454 ± 0.049
4,GAAGAGGC,-0.108 ± 0.083
5,GGTATTTA,0.173 ± 0.045
6,AGGTGACG,-0.141 ± 0.091
7,GACGTGAC,0.0637 ± 0.034
8,AATGAATG,0.259 ± 0.058
9,GGTTAGTA,0.0601 ± 0.091
10,AATAAATT,0.213 ± 0.037
11,CATGGTCC,-0.136 ± 0.14
12,AGTGTGAG,0.163 ± 0.14
13,CATAGTCA,0.05 ± 0.035
14,AACAAAAT,0.275 ± 0.03
15,GATAACAA,0.0646 ± 0.12
16,CATCGCAA,0.0394 ± 0.039
17,ATACATTG,0.125 ± 0.013
18,AAAGCTAA,-0.00207 ± 0.033
19,ATGTGAAA,0.317 ± 0.057
20,CAAGTATA,0.187 ± 0.011
21,GAAGAAAC,0.241 ± 0.024
22,ACAAAAAC,0.178 ± 0.055
23,AAGCACGA,0.0985 ± 0.076
24,AACACATC,0.0883 ± 0.011
